In PubChem BioAssay (NCI):
About 83,000 compounds went through this panel and 20% of them were active in at least one assay; those are over-represented in the sample as a whole.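 The test compound was applied at a single concentration to cells in 96-well plates for 48 hours, and percent growth was recorded.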 Activity calls are given as the source filed them. How the source made its calls: active means growth percent below 10; inactive means the rest.

These molecules were tested on CAKI-1 renal (assay: NCI-60 one-dose screen, 48 h (100 = growth as untreated, 0 = no growth, -100 = all killed)). Settings: 10 µM.

Row | Compound | growth
1 | CCN(CC)CCNc1ccc(CO)c2oc3cc(Cl)ccc3c(=O)c12 | 87.3% (inactive)
2 | O=C(O)C(SC(C(=O)O)c1ccccc1)c1ccccc1 (stereo not drawn) | 91.8% (inactive)
3 | COc1ccc(-c2nc3ccccn3c2-c2nnc(-c3cc(OC)c(OC)c(OC)c3)o2)cc1 | 80.1% (inactive)
4 | N#Cc1c(C#N)c(SSc2c(C#N)c(C#N)c(N)n2-c2ccccc2)n(-c2ccccc2)c1N | 118% (inactive)
5 | Cc1ccc(-c2nc(/C=C3/C(=O)N(C)c4ccc(F)cc43)c3ccccn23)cc1 | 105% (inactive)
6 | CCN(CC)CCSCCCNc1c2ccc(Cl)cc2nc2ccc(OC)cc12 | -22.8% (active)
7 | CN1CC[C@@H](c2c(O)cc(O)c3c(=O)cc(-c4ccccc4Cl)oc23)[C@@H](O)C1 | 5.1% (active)
8 | NC1=NC(=O)C(c2ccccc2)(c2ccccc2)S1 | 114% (inactive)
9 | CCc1ccc2c(c1)N(CCO)C1=C(C(=O)OC1)C2c1ccccc1 (stereo not drawn) | 101% (inactive)
10 | Cc1cccc2c(NCCN(C)C)c3cccc(C(=O)NCCN(C)C)c3nc12 | 6.76% (active)
11 | CCCN(CCC)CCC(O)c1cc2c(c3ccccc13)CCCC2 (stereo not drawn) | 96.1% (inactive)
12 | COc1ccc2c(c1)/C(=C\c1c[nH]c3ccc(OC)cc13)C(=O)N2 | 21.3% (inactive)
13 | Nc1ccn(C2CC(O)C(CO)O2)c(=O)n1 (stereo not drawn) | 99.4% (inactive)
14 | COc1cccc(C2C3=C(COC3=O)N(CCO)c3cc(OC)ccc32)c1 (stereo not drawn) | 36.7% (inactive)
15 | C=C(C(=O)c1ccccc1)C(NC(C)(C)C)c1ccccc1 (stereo not drawn) | 6.9% (active)
16 | CCCC1(CC(=O)O)OCCc2c1[nH]c1ccccc21 (stereo not drawn) | 91% (inactive)
17 | CN(C)C(=S)N/N=C\C=N/NC(=S)N(C)C | 74.1% (inactive)
18 | C=C(NC(=O)C(=C)NC(=O)c1csc(C2=NC3c4csc(n4)C4NC(=O)c5csc(n5)C(C(C)(O)C(C)O)NC(=O)C5CSC(=N5)/C(=C/C)NC(=O)C(C(C)O)NC(=O)c5csc(n5)C3(CC2)NC(=O)C(C)NC(=O)C(=C)NC(=O)C(=C)NC(=O)C(C(C)C)NC2C=Cc3c(C(C)O)cc(nc3C2O)C(=O)OC4C)n1)C(N)=O (stereo not drawn) | 15.8% (inactive)
19 | COc1ccc2nc3ccccc3c(NCCNCC(C)O)c2c1 (stereo not drawn) | 42.5% (inactive)
20 | CN(C)CCN1C(=O)c2cccc3cc(N)cc(c23)C1=O | 3% (active)

Row | Compound | growth
21 | COc1ccc(N2C(=O)C3c4[nH]c5ccc(OCc6ccccc6)cc5c4C4CCC(C(C)C)CC4C3C2=O)cc1 (stereo not drawn) | 94% (inactive)
22 | CC(C)C[C@H](NC(=O)[C@H](Cc1cccc2ccccc12)NS(=O)(=O)c1cccc2cccnc12)B(O)O | -20.7% (active)
23 | O=C(CC(C(=O)c1ccccc1)N1CCOCC1)c1ccccc1 (stereo not drawn) | 100% (inactive)
24 | NC(=O)SCC(=O)Nc1ccc(S(N)(=O)=O)cc1 | 104% (inactive)
25 | CCCCN(CCCC)CCCCCCCCC(O)c1cc2ccccc2c2ccccc12 (stereo not drawn) | 71.9% (inactive)
26 | O=C(CCCCCCC(=O)Nc1cccnc1)NO | 46.6% (inactive)
27 | COc1ccc2nc3cc(Cl)ccc3c(NCCNCC(C)O)c2c1 (stereo not drawn) | 47.6% (inactive)
28 | Clc1cccc(-c2nc(-c3cccs3)no2)c1 | 103% (inactive)
29 | CCCCCCCCCCCCCCCCCCOCC(COCCOCC[N+]1(CCCCCC(=O)[O-])CCCC1)Oc1ncccn1 (stereo not drawn) | 93.5% (inactive)
30 | CC/C(=N\N=C(/CC)c1ccc(Br)cc1)c1ccc(Br)cc1 | 99.3% (inactive)
31 | O=C1OCC2=C1C(c1ccc(Cl)c(Cl)c1)c1cc3c(cc1N2CCO)OCCO3 (stereo not drawn) | 34.1% (inactive)
32 | COc1cc2nc(Nc3cccc(NC(C)=O)c3)nc(N)c2cc1OC | 127% (inactive)
33 | Cc1nc2ccc(CN(C)c3ccc(C(=O)N[C@@H](CCC(=O)O)C(=O)O)s3)cc2c(=O)[nH]1 | 28.5% (inactive)
34 | CCCCCCCCN(CCCCCCCC)CCCCCCCCCN1CCCc2cc(OC)ccc21 | 99.3% (inactive)
35 | Nc1ncnc2[nH]c(=O)[nH]c12 | 6.82% (active)
36 | COc1ccc2c(c1)sc1nc(-c3ccccc3)c(-c3cccnc3)n12 | 81.2% (inactive)
37 | C=C(Cl)[C@@](Cl)(CBr)CC[C@@H](Br)C(C)(C)Cl | -98.7% (active)
38 | C[N+](C)(C)c1ncnc2nc[nH]c12 | 83% (inactive)
39 | COC(=O)[C@@H]1[C@H](O)[C@H](C)[C@H](O)[C@@](C)(O)/C=C\C=C(C)C(=O)Nc2c(C)c(OC(C)=O)c3c(c2O)C(=O)C(C)=C2OCOC(=C23)C(C)=C[C@@](C)(O)[C@H](O)[C@@H](C)[C@H]1OC(C)=O | 100% (inactive)

These molecules were tested on A498 renal in the same assay as above. Settings: 10 µM.

Row | Compound | growth
40 | CCN(CC)CCNc1ccc(CO)c2oc3cc(Cl)ccc3c(=O)c12 | 50.9% (inactive)
41 | O=C(O)C(SC(C(=O)O)c1ccccc1)c1ccccc1 (stereo not drawn) | 107% (inactive)
42 | COc1ccc(-c2nc3ccccn3c2-c2nnc(-c3cc(OC)c(OC)c(OC)c3)o2)cc1 | 48.2% (inactive)
43 | N#Cc1c(C#N)c(SSc2c(C#N)c(C#N)c(N)n2-c2ccccc2)n(-c2ccccc2)c1N | 92.1% (inactive)
44 | Cc1ccc(-c2nc(/C=C3/C(=O)N(C)c4ccc(F)cc43)c3ccccn23)cc1 | 95.9% (inactive)
45 | CCN(CC)CCSCCCNc1c2ccc(Cl)cc2nc2ccc(OC)cc12 | -77.7% (active)
46 | CN1CC[C@@H](c2c(O)cc(O)c3c(=O)cc(-c4ccccc4Cl)oc23)[C@@H](O)C1 | -40.8% (active)
47 | NC1=NC(=O)C(c2ccccc2)(c2ccccc2)S1 | 106% (inactive)
48 | CCc1ccc2c(c1)N(CCO)C1=C(C(=O)OC1)C2c1ccccc1 (stereo not drawn) | 73.4% (inactive)
49 | Cc1cccc2c(NCCN(C)C)c3cccc(C(=O)NCCN(C)C)c3nc12 | 33.8% (inactive)
50 | CCCN(CCC)CCC(O)c1cc2c(c3ccccc13)CCCC2 (stereo not drawn) | 74.4% (inactive)
51 | COc1ccc2c(c1)/C(=C\c1c[nH]c3ccc(OC)cc13)C(=O)N2 | 34.6% (inactive)
52 | Nc1ccn(C2CC(O)C(CO)O2)c(=O)n1 (stereo not drawn) | 124% (inactive)
53 | COc1cccc(C2C3=C(COC3=O)N(CCO)c3cc(OC)ccc32)c1 (stereo not drawn) | -6.88% (active)
54 | C=C(C(=O)c1ccccc1)C(NC(C)(C)C)c1ccccc1 (stereo not drawn) | 94.1% (inactive)
55 | CCCC1(CC(=O)O)OCCc2c1[nH]c1ccccc21 (stereo not drawn) | 106% (inactive)
56 | CN(C)C(=S)N/N=C\C=N/NC(=S)N(C)C | 89% (inactive)
57 | C=C(NC(=O)C(=C)NC(=O)c1csc(C2=NC3c4csc(n4)C4NC(=O)c5csc(n5)C(C(C)(O)C(C)O)NC(=O)C5CSC(=N5)/C(=C/C)NC(=O)C(C(C)O)NC(=O)c5csc(n5)C3(CC2)NC(=O)C(C)NC(=O)C(=C)NC(=O)C(=C)NC(=O)C(C(C)C)NC2C=Cc3c(C(C)O)cc(nc3C2O)C(=O)OC4C)n1)C(N)=O (stereo not drawn) | -30.3% (active)
58 | COc1ccc2nc3ccccc3c(NCCNCC(C)O)c2c1 (stereo not drawn) | -48.5% (active)
59 | CN(C)CCN1C(=O)c2cccc3cc(N)cc(c23)C1=O | 41.8% (inactive)

Row | Compound | growth
60 | COc1ccc(N2C(=O)C3c4[nH]c5ccc(OCc6ccccc6)cc5c4C4CCC(C(C)C)CC4C3C2=O)cc1 (stereo not drawn) | 105% (inactive)
61 | CC(C)C[C@H](NC(=O)[C@H](Cc1cccc2ccccc12)NS(=O)(=O)c1cccc2cccnc12)B(O)O | -36.4% (active)
62 | O=C(CC(C(=O)c1ccccc1)N1CCOCC1)c1ccccc1 (stereo not drawn) | 89.9% (inactive)
63 | NC(=O)SCC(=O)Nc1ccc(S(N)(=O)=O)cc1 | 100% (inactive)
64 | CCCCN(CCCC)CCCCCCCCC(O)c1cc2ccccc2c2ccccc12 (stereo not drawn) | 46% (inactive)
65 | O=C(CCCCCCC(=O)Nc1cccnc1)NO | 42.9% (inactive)
66 | COc1ccc2nc3cc(Cl)ccc3c(NCCNCC(C)O)c2c1 (stereo not drawn) | 37% (inactive)
67 | Clc1cccc(-c2nc(-c3cccs3)no2)c1 | 93.1% (inactive)
68 | CCCCCCCCCCCCCCCCCCOCC(COCCOCC[N+]1(CCCCCC(=O)[O-])CCCC1)Oc1ncccn1 (stereo not drawn) | 73.7% (inactive)
69 | CC/C(=N\N=C(/CC)c1ccc(Br)cc1)c1ccc(Br)cc1 | 103% (inactive)
70 | O=C1OCC2=C1C(c1ccc(Cl)c(Cl)c1)c1cc3c(cc1N2CCO)OCCO3 (stereo not drawn) | -5.46% (active)
71 | COc1cc2nc(Nc3cccc(NC(C)=O)c3)nc(N)c2cc1OC | 95% (inactive)
72 | Cc1nc2ccc(CN(C)c3ccc(C(=O)N[C@@H](CCC(=O)O)C(=O)O)s3)cc2c(=O)[nH]1 | 21.5% (inactive)
73 | CCCCCCCCN(CCCCCCCC)CCCCCCCCCN1CCCc2cc(OC)ccc21 | 96% (inactive)
74 | Nc1ncnc2[nH]c(=O)[nH]c12 | 128% (inactive)
75 | COc1ccc2c(c1)sc1nc(-c3ccccc3)c(-c3cccnc3)n12 | 58.4% (inactive)
76 | C=C(Cl)[C@@](Cl)(CBr)CC[C@@H](Br)C(C)(C)Cl | 99.3% (inactive)
77 | C[N+](C)(C)c1ncnc2nc[nH]c12 | 98.3% (inactive)
78 | COC(=O)[C@@H]1[C@H](O)[C@H](C)[C@H](O)[C@@](C)(O)/C=C\C=C(C)C(=O)Nc2c(C)c(OC(C)=O)c3c(c2O)C(=O)C(C)=C2OCOC(=C23)C(C)=C[C@@](C)(O)[C@H](O)[C@@H](C)[C@H]1OC(C)=O | 120% (inactive)
